# Assay results taken from PubChem BioAssay (EPA / NIEHS).
# The source made the active and inactive calls. Rule for the calls: active = hit-call score of the fitted dose curve at least 0.9, where 1 is the maximum; inactive = score below 0.9.
# Test: BSK_4H_SRB: Viability Assessment in the BioMAP Diversity Plus: 4H Assay (AID 2283027);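 note: cells exposed to compound for 24 h before staining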;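 for AC50: curves fitted both ways versus DMSO so AC50 may be loss or gain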
# Settings: primary human endothelial cells (HUVEC)
# Procedure, shortened: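 HUVEC, 24 h post-dose; 10% TCA fix, 0.1% SRB stain, A560 nm. Total protein = overt cytotoxicity, parallel to biomarker read. Bidirectional fit vs DMSO baseline.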
SMILES,outcome,AC50
CC1(C)C(C=C(Cl)Cl)C1C(=O)OCc1cccc(Oc2ccccc2)c1 (stereo not given),inactive,–
CCN(Cc1c(F)cccc1Cl)c1c([N+](=O)[O-])cc(C(F)(F)F)cc1[N+](=O)[O-],–,12.6 µM (active)
COCCO,inactive,–
COc1c(Cl)ccc(Cl)c1C(=O)O,inactive,–
CCCN(CCC)C(=O)SCC,inactive,–
CCCCOC(=O)[C@@H](C)Oc1ccc(Oc2ccc(C(F)(F)F)cn2)cc1,inactive,–
c1ccc2[nH]c(-c3cscn3)nc2c1,inactive,–
COC(=O)c1ccccc1S(=O)(=O)NC(=O)Nc1nc(OC(F)F)cc(OC(F)F)n1,inactive,–
CCCCCOC(=O)COc1cc(N2C(=O)C3=C(CCCC3)C2=O)c(F)cc1Cl,inactive,–
O=C(O)c1ccccc1,inactive,–
CCCCCCC(C)OC(=O)COc1nc(F)c(Cl)c(N)c1Cl (stereo not given),–,34.5 µM (active)
COC(=O)c1ccccc1C(=O)O,inactive,–
CCCOC(=O)NCCCN(C)C,inactive,–
CC(=O)[C@H]1CC[C@H]2[C@@H]3CCC4=CC(=O)CC[C@]4(C)[C@H]3CC[C@]12C,inactive,–
CCOC(=O)C(C)Oc1ccc(Oc2nc3ccc(Cl)cc3o2)cc1 (stereo not given),inactive,–
C[C@]12CC[C@@H]3c4ccc(O)cc4C[C@@H](CCCCCCCCCS(=O)CCCC(F)(F)C(F)(F)F)[C@H]3[C@@H]1CC[C@@H]2O (stereo not given in full),inactive,–
COC(=O)c1ccc(CNS(C)(=O)=O)cc1S(=O)(=O)NC(=O)Nc1nc(OC)cc(OC)n1,inactive,–
COC(=O)c1cccc(C)c1S(=O)(=O)NC(=O)Nc1nc(OCC(F)(F)F)nc(N(C)C)n1,inactive,–
CCOC(=O)c1ccc(O)cc1,inactive,–
CCCCC(CC)COC(=O)c1ccccc1C(=O)O (stereo not given),inactive,–
C=CCOC(Cn1ccnc1)c1ccc(Cl)cc1Cl (stereo not given),inactive,–
O=C(c1ccccc1)C1CCCCC1,inactive,–
CCOC(=O)COc1cc(-n2ncc(C(F)(F)F)c(C)c2=O)c(F)cc1Cl,inactive,–
O=C(Nc1ccc([N+](=O)[O-])cc1Cl)c1cc(Cl)ccc1O,–,0.516 µM (active)
CCN(CC)C(=O)c1cccc(C)c1,inactive,–
C#CCOC(=O)[C@@H](C)Oc1ccc(Oc2ncc(Cl)cc2F)cc1,inactive,–
CC(C)CCCCCCc1ccc(O)cc1,–,6.94 µM (active)
COC(=O)c1c(Cl)nn(C)c1S(=O)(=O)NC(=O)Nc1nc(OC)cc(OC)n1,inactive,–
CC(=O)S[C@@H]1CC2=CC(=O)CC[C@]2(C)[C@H]2CC[C@@]3(C)[C@@H](CC[C@@]34CCC(=O)O4)[C@H]12,–,32 µM (active)
O=C(O)C1(C(=O)Nc2ccc(Cl)cc2Cl)CC1,inactive,–
